{
  "source": "PubChem BioAssay AID602342",
  "about": "(Broad Institute, 2012)",
  "note": "The campaign covered roughly 340,000 compounds. About 1,000 (0.29%) were called active.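 Rule for the calls: active = mean replicate activation score at least 90 and every replicate individually at or above 90; inconclusive = only one of the two criteria met; inactive = neither criterion met.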 This excerpt belongs to a sample that is enriched for actives.",
  "data": [
    {"assay": "miR-122 Renilla sensor signal increase in Huh7, primary screen, miR-122 inhibitor project, cell-based, single point, plate reader (AID 602342);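 note: higher luciferase means less miR-122 activity so hits act as miR-122 inhibitors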", "details": "Huh7 miR-122 Renilla luciferase sensor, 48 h, hits give high values, neutral wells = 0, positive control = 100; at 16.7 µM unless noted", "values": [
      {"smiles": "CCCC#Cc1cnc2c(c1)C(=O)N([C@H](C)CO)C[C@H](C)[C@H](CN(C)S(=O)(=O)c1cn(C)cn1)O2", "activation (reporter increase)": "-3.62% (inactive)"},
      {"smiles": "COc1ccc(NS(=O)(=O)c2ccc(F)cc2F)cn1", "activation (reporter increase)": "-2.63% [at 12.5 µM] (inactive)"},
      {"smiles": "O=C(NNC(=O)C1CCC1)c1ccccc1", "activation (reporter increase)": "1.59% [at 12.5 µM] (inactive)"},
      {"smiles": "C[C@@H]1CN([C@@H](C)CO)C(=O)c2cc(C#CC(C)(C)O)cnc2O[C@H]1CN(C)Cc1cccc(F)c1", "activation (reporter increase)": "0.476% (inactive)"},
      {"smiles": "CS(=O)(=O)N(CC(=O)Nc1ccc(Cl)c(Cl)c1)C1CCCCC1", "activation (reporter increase)": "174% [at 12.5 µM] (active)"},
      {"smiles": "Cc1cc(C(C)(C)C)cc(S(=O)(=O)Nc2ccc(C(=O)O)cc2)c1C", "activation (reporter increase)": "165% [at 12.5 µM] (active)"},
      {"smiles": "O=C(C[C@@H]1CC[C@H]2[C@@H](COC[C@@H](O)CN2C(=O)c2ccc3c(c2)OCO3)O1)NC1Cc2ccccc2C1", "activation (reporter increase)": "5.8% (inactive)"},
      {"smiles": "Cc1cc(-c2ccc(C)c(S(=O)(=O)Nc3ccc(S(N)(=O)=O)cc3)c2)on1", "activation (reporter increase)": "5.41% [at 12.5 µM] (inactive)"},
      {"smiles": "C[C@@H]1CN([C@@H](C)CO)C(=O)Cc2cc(NC(=O)C3CC3)ccc2O[C@H]1CN(C)C(=O)NC1CCCCC1", "activation (reporter increase)": "0.966% (inactive)"},
      {"smiles": "O=C(O)c1ccc(F)c(S(=O)(=O)Nc2ccccc2)c1", "activation (reporter increase)": "3.15% [at 12.5 µM] (inactive)"},
      {"smiles": "COc1ccc(CNS(=O)(=O)c2cc3c4c(c2)CCN4C(=O)CC3)cc1", "activation (reporter increase)": "2.78% [at 12.5 µM] (inactive)"},
      {"smiles": "COc1ccc(NC(=O)Nc2ccc3c(c2)C(=O)N([C@H](C)CO)C[C@H](C)[C@H](CN(C)S(=O)(=O)c2ccc(OC)cc2)O3)cc1", "activation (reporter increase)": "-11.1% (inactive)"},
      {"smiles": "Cn1cnc([N+](=O)[O-])c1Sc1ccccc1", "activation (reporter increase)": "217% [at 12.5 µM] (active)"},
      {"smiles": "NC(=O)c1cc(S(=O)(=O)NCCCc2ccco2)cs1", "activation (reporter increase)": "2.02% [at 12.5 µM] (inactive)"},
      {"smiles": "Cn1cnc(S(=O)(=O)N2C[C@@H](O)COC[C@H]3O[C@@H](CC(=O)NCc4ccc(F)cc4)CC[C@@H]32)c1", "activation (reporter increase)": "2.69% (inactive)"},
      {"smiles": "CS(=O)(=O)N(CC(=O)Nc1ccc(F)cc1)C1CCCCC1", "activation (reporter increase)": "0.106% [at 12.5 µM] (inactive)"},
      {"smiles": "C[C@H](CO)N1C[C@H](C)[C@H](CN(C)CC2CCCCC2)Oc2c(NC(=O)c3cnccn3)cccc2C1=O", "activation (reporter increase)": "119% (active)"},
      {"smiles": "O=C(Oc1ccc(C(=S)N2CCOCC2)cc1)c1ccc(F)cc1", "activation (reporter increase)": "330% [at 12.5 µM] (active)"},
      {"smiles": "C[C@H]1CN([C@@H](C)CO)C(=O)c2cccc(NC(=O)Nc3ccc(F)cc3)c2O[C@H]1CN(C)S(=O)(=O)c1cn(C)cn1", "activation (reporter increase)": "4.09% (inactive)"},
      {"smiles": "C[C@@H]1CN([C@@H](C)CO)C(=O)c2cc(-c3cncnc3)cnc2O[C@H]1CN(C)C(=O)c1cccc(F)c1", "activation (reporter increase)": "-0.099% (inactive)"},
      {"smiles": "O=C(CN1CCOCC1)Nc1c(Cl)cc(Cl)cc1Cl", "activation (reporter increase)": "-6.99% [at 12.5 µM] (inactive)"},
      {"smiles": "CC(C)NC(=O)N(C)C[C@@H]1Oc2c(NC(=O)c3cnccn3)cccc2C(=O)N([C@@H](C)CO)C[C@@H]1C", "activation (reporter increase)": "4.6% (inactive)"},
      {"smiles": "CN(C)C(=O)[C@@H]1[C@@H](CO)[C@@H]2Cn3c(cccc3=O)[C@H]1N2CC1CCCCC1", "activation (reporter increase)": "-3.4% (inactive)"},
      {"smiles": "CC1=C(C)CC(C(=O)NNC(=O)c2ccccc2O)C(C(=O)O)C1", "note": "(configuration not stated)", "activation (reporter increase)": "151% [at 12.5 µM] (active)"},
      {"smiles": "CC(=O)N(C)C[C@@H]1Oc2cc(-c3cccnc3)ccc2S(=O)(=O)N([C@@H](C)CO)C[C@H]1C", "activation (reporter increase)": "0.602% (inactive)"},
      {"smiles": "COc1ccc(S(=O)(=O)Nc2ccc3c(c2)OCO3)cc1Cl", "activation (reporter increase)": "37.2% [at 12.5 µM] (inactive)"},
      {"smiles": "COc1ccccc1C#Cc1cnc2c(c1)C(=O)N([C@@H](C)CO)C[C@H](C)[C@@H](CN(C)C(=O)CC1CC1)O2", "activation (reporter increase)": "-1.03% (inactive)"},
      {"smiles": "CN1C(=O)c2cc(NS(=O)(=O)c3ccc(Cl)cc3)ccc2OC[C@H]2O[C@@H](CC(=O)O)CC[C@H]21", "activation (reporter increase)": "37.8% (inactive)"},
      {"smiles": "Cn1cnc([N+](=O)[O-])c1Sc1n[nH]c(N)n1", "activation (reporter increase)": "-3.18% [at 12.5 µM] (inactive)"},
      {"smiles": "CCOC(=O)c1c(S(=O)(=O)NCC(=O)Nc2ccc(C)cc2)c(C)n(C)c1C", "activation (reporter increase)": "3.19% [at 12.5 µM] (inactive)"},
      {"smiles": "O=C(/C=C/c1ccc2c(c1)OCCO2)c1ccc(O)cc1", "activation (reporter increase)": "7.01% [at 12.5 µM] (inactive)"},
      {"smiles": "CCCNC(=O)Nc1ccc2c(c1)C(=O)N(C)[C@@H]1CC[C@@H](CC(=O)NC)O[C@H]1CO2", "activation (reporter increase)": "-13.3% (inactive)"},
      {"smiles": "Cc1cc(C)cc(NS(=O)(=O)c2ccc(F)cc2)c1", "activation (reporter increase)": "117% [at 12.5 µM] (active)"},
      {"smiles": "CC(C)NC(=O)Nc1ccc2c(c1)C(=O)N([C@H](C)CO)C[C@H](C)[C@@H](CN(C)S(=O)(=O)c1ccc(F)cc1)OCCCC[C@H](C)O2", "activation (reporter increase)": "-3.83% (inactive)"},
      {"smiles": "C[C@@H]1CN([C@@H](C)CO)C(=O)c2cc(NC(=O)Cc3ccccc3)ccc2O[C@@H](C)CCCCO[C@H]1CN(C)C(=O)Cc1ccccc1", "activation (reporter increase)": "0.724% (inactive)"},
      {"smiles": "O=C(CN1CCOCC1)Nc1cc(Cl)ccc1Cl", "activation (reporter increase)": "101% [at 12.5 µM] (active)"},
      {"smiles": "COc1ccc(NC(=O)N(C)C[C@H]2OCCCC[C@@H](C)Oc3ccc(NC(=O)NC4CCCCC4)cc3C(=O)N([C@@H](C)CO)C[C@H]2C)cc1", "activation (reporter increase)": "-3.11% (inactive)"},
      {"smiles": "C[C@@H]1CN([C@@H](C)CO)C(=O)c2cc(NC(=O)Nc3cccc4ccccc34)ccc2O[C@H]1CN(C)Cc1ccc(Oc2ccccc2)cc1", "activation (reporter increase)": "-7.47% (inactive)"},
      {"smiles": "C[C@@H]1CN([C@H](C)CO)C(=O)c2cccc(NC(=O)c3cnccn3)c2O[C@@H]1CN(C)Cc1ccncc1", "activation (reporter increase)": "-3.39% (inactive)"},
      {"smiles": "O=C(C[C@@H]1C[C@@H]2c3cc(NC(=O)Nc4ccccc4F)ccc3O[C@@H]2[C@H](CO)O1)NCCc1ccccc1", "activation (reporter increase)": "-2.6% (inactive)"},
      {"smiles": "Cc1ccccc1-c1cnc2c(c1)C(=O)N([C@@H](C)CO)C[C@@H](C)[C@@H](CN(C)CC1CCOCC1)O2", "activation (reporter increase)": "-4.12% (inactive)"},
      {"smiles": "COCC(=O)Nc1ccc2c(c1)C(=O)N(C)[C@H]1CC[C@@H](CC(=O)NCc3cccc(F)c3)O[C@H]1CO2", "activation (reporter increase)": "62.5% (inactive)"},
      {"smiles": "CN1C(=O)c2cc(NC(=O)c3ccc(F)c(F)c3)ccc2OC[C@H]2O[C@@H](CC(=O)N3CCCCC3)CC[C@H]21", "activation (reporter increase)": "-8.45% (inactive)"},
      {"smiles": "CCN(CC)S(=O)(=O)c1cc(C(=O)Nc2ccccn2)ccc1C", "activation (reporter increase)": "-6.4% [at 12.5 µM] (inactive)"},
      {"smiles": "O=C1c2ccccc2C(=O)C1c1ccccc1F", "activation (reporter increase)": "-3.15% [at 12.5 µM] (inactive)"},
      {"smiles": "CCC(=O)N[C@H]1C=C[C@@H](CC(=O)NCC2CCCCC2)O[C@H]1CO", "activation (reporter increase)": "-4.01% (inactive)"},
      {"smiles": "C[C@@H]1CCCCO[C@H](CN(C)C(=O)NC2CCCCC2)[C@@H](C)CN([C@H](C)CO)C(=O)c2cc(NC(=O)CCC(F)(F)F)ccc2O1", "activation (reporter increase)": "4.05% (inactive)"},
      {"smiles": "COCC(=O)Nc1ccc2c(c1)C(=O)N(C)[C@@H]1CC[C@@H](CC(=O)NCc3cccc(F)c3)O[C@@H]1CO2", "activation (reporter increase)": "41.7% (inactive)"},
      {"smiles": "Cc1ccc(S(=O)(=O)Nc2ccc3c(c2)C(=O)N([C@H](C)CO)C[C@H](C)[C@H](CN(C)S(=O)(=O)c2ccc(F)cc2)O3)cc1", "activation (reporter increase)": "-7.86% (inactive)"},
      {"smiles": "COCCNC(=O)C[C@@H]1CC[C@H]2[C@H](COc3ccc(NS(=O)(=O)c4ccc(Cl)cc4)cc3C(=O)N2C)O1", "activation (reporter increase)": "12.5% (inactive)"},
      {"smiles": "Cn1c(=O)n(C)c2cc(S(=O)(=O)Nc3ccc(F)cc3)ccc21", "activation (reporter increase)": "44% [at 12.5 µM] (inactive)"},
      {"smiles": "C[C@@H]1CN([C@H](C)CO)C(=O)c2cc(NC(=O)NC3CCCCC3)ccc2O[C@@H](C)CCCCO[C@H]1CN(C)S(C)(=O)=O", "activation (reporter increase)": "-11.1% (inactive)"},
      {"smiles": "CCOc1ncccc1C(=O)NNC(=O)c1cccc(S(=O)(=O)Nc2ccccc2OC)c1", "activation (reporter increase)": "-0.667% [at 12.5 µM] (inactive)"},
      {"smiles": "COc1ccc(CCNC(=O)c2ccccc2OCc2ccccc2)cc1", "activation (reporter increase)": "-1.62% [at 12.5 µM] (inactive)"},
      {"smiles": "O=C(Nc1cc(S(=O)(=O)Nc2ccc(Cl)cc2)ccc1O)c1ccc(F)cc1F", "activation (reporter increase)": "118% [at 12.5 µM] (active)"},
      {"smiles": "COc1ccc(S(=O)(=O)Nc2cccc3c2O[C@H](CN(C)Cc2ccc4c(c2)OCO4)[C@H](C)CN([C@@H](C)CO)C3=O)cc1", "activation (reporter increase)": "2.28% (inactive)"},
      {"smiles": "COc1ccc(CNS(=O)(=O)c2cc(-c3cc(C)no3)ccc2C(C)C)cc1", "activation (reporter increase)": "200% [at 12.5 µM] (active)"},
      {"smiles": "COc1ccc(CN(C)C[C@H]2OCCCC[C@@H](C)Oc3ccc(NS(=O)(=O)c4ccccc4)cc3C(=O)N([C@@H](C)CO)C[C@@H]2C)cc1", "activation (reporter increase)": "-4.79% (inactive)"},
      {"smiles": "Cc1ccc(NS(=O)(=O)c2ccc(F)cc2)nc1", "activation (reporter increase)": "4.41% [at 12.5 µM] (inactive)"},
      {"smiles": "O=C(NNC(=O)c1ccccc1O)c1ccccc1O", "activation (reporter increase)": "530% [at 12.5 µM] (active)"},
      {"smiles": "C[C@H](CO)N1C[C@H](C)[C@H](CN(C)Cc2ccc(C(=O)O)cc2)Oc2c(NC(=O)C3CCOCC3)cccc2C1=O", "activation (reporter increase)": "-5.1% (inactive)"},
      {"smiles": "CCOc1ccc(S(=O)(=O)Nc2ccncc2)c(C)c1C", "activation (reporter increase)": "20.9% [at 12.5 µM] (inactive)"},
      {"smiles": "CN(C)CCCNC(=O)C[C@@H]1C=C[C@H](NC(=O)Cc2cccnc2)[C@H](CO)O1", "activation (reporter increase)": "15.8% (inactive)"},
      {"smiles": "CN(C)C(=O)C[C@@H]1CC[C@H]2[C@@H](COC[C@H](O)CN2S(=O)(=O)c2ccccc2)O1", "activation (reporter increase)": "0.2% (inactive)"},
      {"smiles": "CO[C@@H]1CN(C)C(=O)c2ccc(NC(=O)C3CCC3)cc2OC[C@H](C)N(C(=O)CN(C)C)C[C@H]1C", "activation (reporter increase)": "-7.5% (inactive)"},
      {"smiles": "CNC(=O)C[C@@H]1CC[C@@H]2[C@H](COC[C@H](O)CN2Cc2ccc(C(F)(F)F)cc2)O1", "activation (reporter increase)": "1.05% (inactive)"},
      {"smiles": "C[C@@H]1CN([C@H](C)CO)C(=O)c2cc(C#CCN(C)C)cnc2O[C@H]1CN(C)C(=O)NC1CCCC1", "activation (reporter increase)": "26% (inactive)"}
    ]}
  ]
}
